# Sampled rows, rich in hits. Any-hit rate of the full collection: about 4.1%.
# KLF5 inhibitor = KLF5 expression inhibitors, primary screen, DLD-1 cells, luminescence; DLD-1 KLF5 promoter-luciferase reporter; inhibition, % at 5 µM; hit rate 0.23% among 290,000; AID 1700, 2009;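 active = inhibition above a per-plate limit of that plate's mean compound inhibition plus 3 SD, cut at about 60% in these data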;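 also: 0% = DMSO wells and 100% = LY294002 at 200 µM; higher means less KLF5 promoter-driven luciferase light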
# Mdm2 MdmX PPI = inhibitors of human Mdm2-MdmX association, primary screen, cell-based, luminescence, split luciferase, SaOS-2, uHTS; inhibition, % at 8 µM; hit rate 3% among 330,000; SaOS-2 split-luciferase Mdm2/MdmX complementation; Protein Mdm4 (Homo sapiens) + E3 ubiquitin-protein ligase Mdm2 (Homo sapiens), …;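 active = inhibition of at least 50% at 8 µM in the primary screen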
# aSyn UTR inh = MLPCN primary screen, SNCA 5' untranslated region. alpha-synuclein 5'UTR reporter, inhibitor activity. inhibition, % (tested at 7.5 µM). hit rate 0.82% among 300,000. AID 1813, 2009; in the data active = inhibition above about 60%;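 also: H4 neuroglioblastoma cells stably carrying SNCA 5'UTR luciferase fusion; 0% = DMSO wells and 100% = positive control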
# Jurkat NFkB inh = inhibitors of induced NF-kB luciferase reporter, primary screen, TCR NF-kB activation inhibitor project, cell-based, luminescence, uHTS; hit rate 0.53% among 330,000; Jurkat, PMA/ionomycin-induced NF-kB luciferase reporter; inhibition, % at 4 µM; in the data active = inhibition above about 50%
# 697 NFkB inh = inhibitors of PMA/ionomycin-induced NF-kB reporter, 697 cells, primary screen, B-cell NF-kB inhibitor project, cell-based, luminescence, uHTS; 697 B-cell NF-kB luciferase reporter, 16 h; inhibition, % at 4 µM; hit rate 0.33% among 330,000; AID 435022, 2010; in the data active = inhibition above about 35%
# Gli-Sufu antag = Gli-Sufu pathway antagonists, primary screen, luciferase luminescence, Sufu-KO-LIGHT cells, uHTS; Sufu-KO-LIGHT fibroblasts, Gli luciferase reporter luminescence; inhibition, % at 5 µM; hit rate 0.74% among 340,000; AID 588413, 2011;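 active = inhibition above about 55%, limit read from the data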;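 also: 0% = DMSO-treated cells and 100% = wells with medium but no cells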
# Mdm2 MdmX conf = Mdm2-MdmX complex disruptors, retested hits, confirmation, luminescence, single concentration; AID 489028, 2010; inhibition, % at 8 µM; hit rate 55% among 10,000; shares compounds with Mdm2 MdmX PPI; Mdm2-MdmX binding, luminescent assay; in the data active = inhibition above about 40%
# Full FLuc ctr = full-length luciferase signal inhibition, confirmation, counter-screen for Mdm2/MdmX interaction inhibitor project, cell-based, single concentration, SaOS-2; inhibition, % at 8 µM; shares compounds with Mdm2 MdmX PPI; hit rate 77% among 6,200; AID 504607, 2011; SaOS-2 full-length luciferase counterscreen, luminescence;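 active = mean inhibition at 8 µM reaching about 37%, which flags the compound as non-specific, limit read from the data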;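 also: p53-null SaOS-2 cells with luciferase driven by a doxycycline-inducible promoter; compound on cells about two nights before reading with doxycycline added after day one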
# The depositor's hits bear a star; ? = inconclusive; nt = no result shown.
SMILES,KLF5 inhibitor,Mdm2 MdmX PPI,aSyn UTR inh,Jurkat NFkB inh,697 NFkB inh,Gli-Sufu antag,Mdm2 MdmX conf,others
Cc1nc(NCc2ccc3c(c2)OCO3)c2nnn(Cc3ccccc3)c2n1,-1,77*,30,1,1,-1,38,Full FLuc ctr=67*
O=C(c1cccs1)N1CCN(c2ncc(Br)cn2)CC1,-8,20,-19,3,-1,-2,nt,
Cc1cccc(N2CCN(C(=O)c3ccncc3)CC2)c1C,17,8,14,41,-26,15,nt,
Cc1ccc2nc(N=C(N)N)nc(C)c2c1,-19,51*,14,17,-82,18,44*,Full FLuc ctr=102*
S=C1N(c2ccccc2)C(c2ccc(Br)cc2)N2CCCN12 (stereo not given),10,-6,-20,-5,-34,4,nt,
CCn1c(SCC(=O)Nc2ccc(N3CCOCC3)cc2)nnc1-c1ccco1,nt,17,-13,6,-16,-9,nt,
COc1ccc(C2C(C#N)=C(N)Oc3cc(N)ccc32)cc1 (stereo not given),-11,3,9,-1,-13,-11,nt,
O=C(NCCOc1ccccc1)C1Nc2ccc(C(F)(F)F)cc2C2c3ccccc3CC12 (stereo not given),nt,26,16,20,5,-6,nt,
Brc1ccc2nc(N3CCN(c4ccccc4)CC3)sc2c1,-31,-146,-143,-142,-175,-18,nt,
CCOc1cc(NC(=O)c2ccccn2)c(OCC)cc1NC(=O)c1ccc(Cl)cc1,-24,56*,-17,16,-16,13,18,
CCOC(=O)c1sc2nc(C)nc(NCc3ccccc3)c2c1C,-5,52*,18,31,-4,2,26,Full FLuc ctr=113*
COc1ccc(/C=N/NC(=O)c2c(Br)cnn2C)c2ccccc12,-13,20,-2,5,7,5,nt,
Cc1ccc(NC(=O)c2ccc(Cl)c(S(=O)(=O)N3CCCCC3)c2)nc1,nt,26,nt,5,5,-3,nt,
Nc1cc(Cl)nc(N/N=C/c2ccccc2[N+](=O)[O-])n1,-54,-71,-188,-54,-60,6,nt,
Cc1ccsc1C(C(=O)NC(C)(C)C)N(C(=O)c1csnn1)c1ccccc1 (stereo not given),-7,5,8,4,5,0,nt,
N#CCSc1nc2c(cc1C#N)CCCC2,-22,2,4,-21,-6,15,nt,
COc1ccccc1C(=O)NN=C1CCN(Cc2ccccc2)CC1,-35,1,-73,-5,9,-3,nt,
COc1cc(-c2cc(C(=O)N3CCCCCC3)c3ccccc3n2)cc(OC)c1OC,nt,24,nt,7,27,17,nt,
COc1ccc(Cl)cc1NC(=O)CN1CCN(Cc2ccccc2)CC1,-35,26,15,5,6,9,nt,
Cc1ccc(C(=O)O/N=C(\N)c2ccccn2)cc1,38,91*,65*,-77,-161,-22,89*,Full FLuc ctr=34
CS(=O)(=O)Nc1ccc(C(=O)NC2CCCCC2)cc1,1,-8,10,13,6,-2,nt,
CC1(C)c2[nH]c3ccccc3c2C[C@@H]2C(=O)N(Cc3ccccc3)C(=O)N21,nt,-21,6,-7,9,-7,nt,
CCC(=O)Nc1nc(C)c(-c2csc(Nc3ccc(C(=O)O)cc3)n2)s1,-19,20,3,4,-4,10,nt,
CSc1ccccc1NC(=O)CN1CCN(S(=O)(=O)c2ccccc2[N+](=O)[O-])CC1,nt,4,nt,-1,23,1,nt,
Cc1cc(C)c2sc(N(CCCN(C)C)C(=O)c3ccc(S(=O)(=O)N4CCc5ccccc5C4)cc3)nc2c1,nt,99*,30,15,1,nt,99*,Full FLuc ctr=42*
SMILES,KLF5 inhibitor,Mdm2 MdmX PPI,aSyn UTR inh,Jurkat NFkB inh,697 NFkB inh,Gli-Sufu antag,Mdm2 MdmX conf,others
CCc1ccc(Oc2coc3cc(OCC(=O)Nc4cc(C)ccc4C)ccc3c2=O)cc1,-25,52*,?,3,-10,1,14,
COc1ccc(C)cc1NC(=O)c1sc2ncn(CC(=O)N3CCCCC3)c(=O)c2c1C,-10,21,-22,4,15,1,nt,
COC(=O)c1cc(S(=O)(=O)C(C)C)c(S(C)=O)s1 (stereo not given),-17,51*,-22,20,26,25,36,Full FLuc ctr=39*
Cn1nnnc1Sc1ncnc2scc(-c3ccccc3Cl)c12,nt,68*,nt,-14,-1,44,59*,Full FLuc ctr=21
CCn1cc(CN2CCC(C(=O)Nc3ccc(Oc4ccccc4)nc3)CC2)cn1,-1,-2,-8,7,9,20,nt,
Cc1ccc(S(=O)(=O)Nc2ccc(NC(=O)Nc3cccc(C(F)(F)F)c3)cc2)cc1,8,85*,-10,4,-12,-1,46*,Full FLuc ctr=77*
Cc1ccc(-c2nn(-c3ccccc3)cc2CSC(=N)N)cc1,-15,52*,119*,-3,-21,20,6,
CN(C)S(=O)(=O)c1cc(NC(=O)CNCc2ccc(F)cc2)ccc1Cl,-16,1,-7,-60,-35,-2,nt,
CC1(C)Cc2c(sc3ncnc(NNC(=S)NCc4ccccc4)c23)CO1,61,54*,87*,45,27,7,63*,Full FLuc ctr=84*
CCCOc1ccc2c(c1)C(=NN=C(N)N)c1cc(OCCC)ccc1-2,-38,96*,-46,14,-20,-6,34,
COc1cccc(NC(=S)N2CCN(C(c3ccccc3)c3ccccc3)CC2)c1,5,79*,-3,-9,-61,18,42*,Full FLuc ctr=68*
CCCSc1nsc(NC(=O)Nc2ccc(F)cc2F)n1,-83,87*,-129,-20,-91,-15,59*,Full FLuc ctr=71*
CCOc1ccc(C(=O)C(C)OC(=O)CN2C(=O)NC(C)(C)C2=O)cc1 (stereo not given),nt,23,-6,2,12,-4,nt,
O=C(CCCn1ncn2c(cc3occc32)c1=O)NCc1ccccc1F,-22,7,0,22,5,-15,nt,
CC(=O)c1cccc(NC(=O)Nc2ccc3c(c2)N(C)C(=O)CS3)c1,-32,51*,17,13,-3,2,20,

# Source: PubChem
